# Assay results: PubChem BioAssay (Tox21)
# Unmarked numbers belong to inactive results. Records with an inconclusive call do not appear. Where a call stands in place of a potency, no number is given. Active and inactive are the calls of the source. Unless noted, calls follow the shape of the dose curve; as a rule, active = well fitted curve in the direction sought with a large enough effect in the repeat runs; inconclusive = weak or mixed curves; inactive = no such curve, though single readings can be large; an effect the other way counts as inactive or inconclusive.
# Columns and labels:
# [1] = qHTS assay to identify small molecule agonists of the hypoxia (HIF-1) signaling pathway - cell viability counter screen (AID 1224844; calls by dose curve; also: nearly all actives have a fitted effect of over 50% in size); conditions: HRE-bla ME-180 viability, CellTiter-Glo luminescence, 17 h; series mostly up to 76.8 µM
# Method in brief: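 Cells (HRE-bla ME-180, 2,000 per well) sat 5 hrs at 37C, got compound for 17 hrs, were read for CCF4-AM FRET, and were finally lysed with CellTiter-Glo for a 30 min room-temperature luminescence read.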
# [2] = qHTS assay to identify small molecule agonists of H2AX (AID 1224845; active = well fitted activation curve with a large enough effect in the signal ratio in the repeat runs, not every such curve was filed as active; the % refers to the signal ratio); conditions: CHO-K1 phospho-H2AX Ser139 HTRF, 3 h; series mostly up to 154 µM
# Method in brief: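 Phospho-H2AX Ser139 measured by HTRF (ex 320 nm; em 665 and 620 nm) after 24 hr antibody incubation. Compounds, 15 concentrations, 0.76% DMSO, were applied to CHO-K1 cells for 3hr at 37C before lysis.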
# [3] = qHTS assay to identify small molecule agonists of the hypoxia (HIF-1) signaling pathway (AID 1224846; active = well fitted activation curve with a large enough effect in the signal ratio in the repeat runs, not every such curve was filed as active; the % refers to the signal ratio); conditions: HRE-bla ME-180 cells, beta-lactamase ratio, 17 h; series mostly up to 76.8 µM
# Method in brief: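 A low-serum medium (0.5% dialyzed FBS) holding 2,000 HRE-bla ME-180 cells per well is preincubated for 5 hrs, dosed with compounds by pintool, and kept a further 17 hrs at 37C, 5% CO2 before CCF4-AM FRET detection of beta-lactamase.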
# [4] = qHTS assay to identify small molecule agonists of H2AX - cell viability counter screen (AID 1224847; calls by dose curve;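 also: wild-type CHO-K1 cells; top concentration of the series differs between compounds; nearly all actives have a fitted effect of over 30% in size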); conditions: CHO-K1 viability, CellTiter-Glo luminescence, 3 h; series mostly up to 154 µM
# Method in brief: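 Cells plated first: CHO-K1, 1000 per well in 10% FBS medium, incubated overnight at 37C. Then 15-point compound titration added (final DMSO 0.76%) for 3 hr. Finally CellTiter-Glo added and luminescence read.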
# [5] = qHTS RealTime-Glo MT Cell Viability Assay in HepG2 cells - 24 hour (AID 1224867); conditions: RealTime-Glo luminescence; series mostly up to 76.8 µM; also: nearly all actives have a fitted effect of over 50% in size
# Method in brief: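 HepG2 suspension premixed with RealTime-Glo reagents is plated at 600 cells per well and left 5 h at 37 C/5% CO2. Compounds in DMSO then go in, and bioluminescence reflecting viable cell number is recorded over 40 h.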
# [6] = qHTS RealTime-Glo MT Cell Viability Assay in HEK293 cells - 32 hour (AID 1224868); conditions: RealTime-Glo luminescence; series mostly up to 76.8 µM; also: nearly all actives have a fitted effect of over 50% in size; also: potency is read from the fitted curve at half-maximal effect; as to activity change, negative = cytotoxic: top concentration of the series differs between compounds
# Method in brief: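 Reads taken at 0, 8, 16, 24, 32 and 40 h from the same wells. HEK293 cells (600/well) carried RealTime-Glo reagents from seeding, with compound added after a 5 h settle at 37 C.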
# [7] = A CellTox Green Cytotoxicity Assay to monitor cytotoxicity in HEK293 cells - 0 hour (AID 1224869); conditions: CellTox Green fluorescence; series mostly up to 76.8 µM; also: nearly all actives have a fitted effect of over 50% in size
# Method in brief: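 Fluorescence intensity, read at 0, 8, 16, 24, 32 and 40 h of compound treatment, reflected dye binding to DNA of dead HEK293 cells; compounds (23 nL, DMSO) were added 5 h after plating cells with reagent.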
# [8] = qHTS RealTime-Glo MT Cell Viability Assay in HepG2 cells - 40 hour (AID 1224870); conditions: RealTime-Glo luminescence; series mostly up to 76.8 µM; also: nearly all actives have a fitted effect of over 50% in size
# Method in brief: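 Real-time viability: cells seeded at 600 per well together with NanoLuc and cell-permeant prosubstrate, compounds added after 5 h incubation. Luminescence tracked at 0, 8, 16, 24, 32 and 40 h of exposure.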
# [9] = qHTS assay to identify small molecule antagonists of the estrogen related receptor (ERR) signaling pathway from Tox21 library (AID 1224848); conditions: ERR reporter cell line, luciferase antagonist mode, 18 h; series mostly up to 92.4 µM; also: nearly all actives have a fitted effect of over 50% in size
# Method in brief: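 Reading was by luminescence 30 min after ONE-Glo addition. Before that, ERR cells at 2,000 per well had rested 6 h at 37 C/5% CO2 and then received pin-tooled compounds in DMSO for 18 h at 37 C.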
# [10] = qHTS assay to identify small molecule agonists of the estrogen related receptor (ERR) signaling pathway from Tox21 library (AID 1224849; calls by dose curve; also: nearly all actives have a fitted effect of over 15% in size); conditions: ERR reporter cell line, ONE-Glo luciferase, 18 h; at 92.4 µM (top of the series) unless noted
# Method in brief: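 Screening used an NTP-provided ERR luciferase cell line. Compounds in DMSO were added 6 h after seeding and left 18 h at 37 C before a 30 min ONE-Glo step and luminescence reading.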
smiles,measurement,setting,value
NCCN1CCOCC1,outcome,[1],inactive
same,outcome,[2],inactive
same,outcome,[3],inactive
same,Potency,[4],inactive
same,outcome,[5],inactive
same,Potency,[6],inactive
same,outcome,[7],inactive
same,outcome,[8],inactive
CCCCCCCCC1CCC(=O)O1 (configuration not stated),outcome,[1],inactive
same,outcome,[2],inactive
same,outcome,[3],inactive
same,Potency,[4],inactive
same,Potency,[9],inactive
same,Potency,[6],inactive
same,outcome,[7],inactive
same,outcome,[8],inactive
CCOC(=O)CC(=O)c1ccccc1,outcome,[1],inactive
same,outcome,[2],inactive
same,outcome,[3],inactive
same,Potency,[4],inactive
same,outcome,[5],inactive
same,Potency,[6],inactive
same,outcome,[7],inactive
same,outcome,[8],inactive
CCOc1cc(NC(C)=O)ccc1C(=O)OC,outcome,[1],inactive
same,outcome,[2],inactive
same,outcome,[3],inactive
same,Potency,[4],inactive
same,Potency,[9],inactive
same,"activity change, positive = activation",[10],-6.13% [at 42.5 µM]
same,outcome,[7],inactive
same,outcome,[8],inactive
CCCOC(OCCC)OCCC,outcome,[1],inactive
same,outcome,[2],inactive
same,outcome,[3],inactive
same,Potency,[4],inactive
same,Potency,[9],inactive
same,"activity change, positive = activation",[10],4.24%
same,outcome,[7],inactive
O=C(Nc1ccc(Cl)c(Cl)c1)C1CC1,outcome,[1],inactive
same,outcome,[2],inactive
same,outcome,[3],inactive
same,Potency,[4],inactive
same,"activity change, positive = activation",[10],-22.3% [at 42.5 µM]
same,outcome,[5],inactive
same,Potency,[6],9.52 µM (active)
same,outcome,[7],inactive
same,outcome,[8],inactive
CCCCCCCCCC(C)=O,outcome,[1],inactive
same,outcome,[2],inactive
same,outcome,[3],inactive
same,Potency,[4],inactive
same,outcome,[5],inactive
same,Potency,[6],inactive
same,outcome,[7],inactive
Cc1ccc2c(c1)OCC(=O)CO2,outcome,[1],inactive
same,outcome,[2],inactive
same,outcome,[3],inactive
same,Potency,[4],inactive
same,Potency,[9],inactive
same,outcome,[5],inactive
same,outcome,[7],inactive
O=C(O)c1ccc(Cl)cc1Cl,outcome,[1],inactive
same,outcome,[2],inactive
same,outcome,[3],inactive
same,Potency,[4],inactive
same,outcome,[5],inactive
same,Potency,[6],inactive
same,outcome,[7],inactive
same,outcome,[8],inactive
CC(=O)NCCCCCC(=O)O,outcome,[1],inactive
same,outcome,[2],inactive
same,outcome,[3],inactive
same,Potency,[4],inactive
same,outcome,[5],inactive
same,Potency,[6],inactive
same,outcome,[7],inactive
same,outcome,[8],inactive
OC[C@H](Cc1cccc(O)c1)[C@H](CO)Cc1cccc(O)c1,outcome,[1],inactive
same,outcome,[2],inactive
same,outcome,[3],inactive
same,Potency,[4],inactive
same,"activity change, positive = activation",[10],-21.1%
same,outcome,[5],inactive
same,outcome,[7],inactive
same,outcome,[8],inactive
O=C(O)Cc1ccc(Cl)cc1Cl,outcome,[1],inactive
same,outcome,[2],inactive
same,outcome,[3],inactive
same,Potency,[4],inactive
same,outcome,[5],inactive
same,Potency,[6],inactive
same,outcome,[7],inactive
CCC(C)NC(N)=O (configuration not stated),outcome,[1],inactive
same,outcome,[2],inactive
same,outcome,[3],inactive
same,Potency,[4],inactive
same,outcome,[5],inactive
same,Potency,[6],inactive
same,outcome,[7],inactive
same,outcome,[8],inactive
CC(=O)Nc1ccc(S(=O)(=O)Nc2ccc([N+](=O)[O-])cc2)cc1,outcome,[1],inactive
same,outcome,[2],inactive
same,outcome,[3],inactive
same,Potency,[4],inactive
same,outcome,[5],inactive
same,Potency,[6],inactive
same,outcome,[7],inactive
CCCCCCCC/C=C\CCCCCCCC(=O)OCCCC,"activity change, negative = cytotoxicity",[1],-10.5% [at 15.8 µM]
same,activation (H2AX phosphorylation),[2],4.47% [at 31.6 µM]
same,activation,[3],-1.44% [at 15.8 µM]
same,"activity change, negative = cytotoxicity",[4],-0.831% [at 31.6 µM]
same,"activity, negative = inhibition",[9],0.129% [at 19 µM]
same,"activity change, positive = activation",[10],0.0665% [at 19 µM]
same,cytotoxicity,[7],-14.5% [at 15.8 µM]
same,"activity change, negative = cytotoxic",[8],12.2% [at 15.8 µM]
O=C(O)Cc1cn(-c2ccccc2)nc1-c1ccc(Cl)cc1,outcome,[1],inactive
same,outcome,[2],inactive
same,outcome,[3],inactive
same,Potency,[4],inactive
same,outcome,[5],inactive
same,Potency,[6],inactive
same,outcome,[7],inactive
same,outcome,[8],inactive
O=C1c2ccccc2C(=O)N1CCl,outcome,[1],inactive
same,outcome,[2],inactive
same,outcome,[3],inactive
same,Potency,[4],inactive
same,Potency,[9],inactive
same,"activity change, positive = activation",[10],0.282%
same,Potency,[6],inactive
same,outcome,[7],inactive
same,outcome,[8],inactive
NNc1nnc(NN)c2ccccc12,outcome,[1],inactive
same,outcome,[2],inactive
same,outcome,[3],inactive
same,Potency,[4],inactive
same,outcome,[5],inactive
same,Potency,[6],inactive
same,outcome,[7],inactive
C[C@H](N)[C@H](O)c1cccc(O)c1,outcome,[1],inactive
same,outcome,[2],inactive
same,outcome,[3],inactive
same,Potency,[4],inactive
same,outcome,[5],inactive
same,Potency,[6],inactive
same,outcome,[7],inactive
same,outcome,[8],inactive
O=C(/N=N/C(=O)OCc1ccccc1)OCc1ccccc1,outcome,[1],inactive
same,outcome,[2],inactive
same,outcome,[3],inactive
same,Potency,[4],inactive
same,outcome,[5],inactive
same,Potency,[6],inactive
same,outcome,[7],inactive
same,outcome,[8],inactive
CC(N)C(=O)OC(C)(C)Cc1ccc(Cl)cc1 (configuration not stated),outcome,[1],inactive
same,outcome,[2],inactive
same,outcome,[3],inactive
same,Potency,[4],inactive
same,outcome,[5],inactive
same,Potency,[6],inactive
same,outcome,[7],inactive
same,outcome,[8],inactive
CC1=CCC(C(C)C)=CC1,outcome,[1],inactive
same,outcome,[2],inactive
same,outcome,[3],inactive
same,Potency,[4],inactive
same,outcome,[5],inactive
same,Potency,[6],inactive
same,outcome,[7],inactive
same,outcome,[8],inactive
CC(C)c1ccc2cc(C(C)C)ccc2c1,outcome,[1],inactive
same,outcome,[2],inactive
same,outcome,[3],inactive
same,Potency,[4],inactive
same,outcome,[5],inactive
same,Potency,[6],inactive
same,outcome,[7],inactive
same,outcome,[8],inactive
NS(=O)(=O)c1cc2c(cc1Cl)CN(C1CCCCC1)C2=O,outcome,[1],inactive
same,outcome,[2],inactive
same,outcome,[3],inactive
same,Potency,[4],inactive
same,outcome,[5],inactive
same,Potency,[6],9.52 µM (active)
same,outcome,[7],inactive
same,outcome,[8],inactive
O=C(O)CCSSCCC(=O)O,outcome,[1],inactive
same,outcome,[2],inactive
same,outcome,[3],inactive
same,Potency,[4],inactive
same,outcome,[5],inactive
same,outcome,[7],inactive
c1ccc2nccnc2c1,outcome,[1],inactive
same,outcome,[2],inactive
same,outcome,[3],inactive
same,Potency,[4],inactive
same,outcome,[5],inactive
same,Potency,[6],inactive
same,outcome,[7],inactive
same,outcome,[8],inactive
